The structures appear in SMILES notation. Values joined by “and” are separate entries in the source; they are usually repeats but may differ in a detail not shown here. Identical values can stand only once. Some compounds were tested as several samples or in several runs, with calls that do not always agree. Active and inactive are the calls of the source. The calls were made as follows: active = hit-call score of the fitted dose curve at least 0.9, where 1 is the maximum; inactive = score below 0.9.

As usually defined, the AC50 is the concentration giving half of the maximal activity seen.

Read-out in this experiment: CD90, THY1 (gene 7070)
Kind of experiment: BSK_BF4T_CD90: BioMAP Diversity Plus: BF4T Assay for CD90 Biomarker Activity (AID 2284262). The conditions noted are these: primary human bronchial epithelial cells with fibroblasts. How it is done: BSK_BF4T is a cell-based, multiplexed-readout assay that uses bronchial epithelial cells and dermal fibroblasts, a human vascular primary cell, with measurements taken at 24 hours after chemical dosing in a microplate: 96-well plate.BSK_BF4T_CD90 is an assay component measured in the BSK_BF4T assay. It measures CD90 antibody related to regulation of gene expression using ELISA technology.Data from the assay component BSK_BF4T_CD90 was analyzed at the endpoint, BSK_BF4T_CD90, in the positive analysis fitting direction relative to DMSO as the negative control and baseline of activity. Using a type of binding reporter, gain or loss-of-signal activity can be used to understand protein changes. To generalize the intended target to other relatable targets, this assay endpoint is annotated to the 'cytokine' intended target family, where the subfamily is 'inflammatory factor'.
The levels of cell surface (or secreted, indicated by the prefix "s") biomarker endpoints were measured by ELISA. Overt cytotoxicity to cells in confluent adherent cultures (all systems other than the BT system) was assessed by measuring total protein levels using sulforhodamine B (SRB) staining in parallel cultures at the time of biomarker measurements, indicated as SRB endpoints. For proliferation assays for adherent cell types, individual cell types are cultured at sub-confluence and relative cell numbers quantified by SRB staining at time points optimized for each system (48 h: 3C and CASM3C systems; 72 h: BT and HDF3CGF systems; 96 h: SAg system). SRB was performed by staining cells with 0.1% SRB after fixation with 10% TCA and reading wells at 560 nm.Viability and proliferation of PBMC (T cells) was quantified by Alamar Blue reduction for the SAg and BT systems. For PBMC viability (referred to as PBMC Cytotoxicity within the assay endpoint names), cells were plated (75,000/well in a 96-well plate) and then chemical samples added for 1 h before addition of activators, SEB and TSST-1 (20 ng/mL final concentration each). Cells were incubated for 90 h. Then, Alamar Blue (20 uL/well) (Invitrogen, Cat DAL1100) was added for 6 h, and the plates were read with a fluorescence microplate reader at 546/580 nm (excitation/emission). For PBMC proliferation, cells were plated and activated as above but incubated for only 16 h prior to addition of Alamar Blue. Plates were read after 6 h.
Take `FC(F)(Br)C(F)(F)C(F)(F)C(F)(F)C(F)(F)C(F)(F)Br`: the outcome was inactive. Regarding `FC(F)(F)C(F)(F)C(F)(F)C(F)(F)C(F)(F)CCI`, the result was inactive. `OCC(F)(F)C(F)(F)C(F)(F)C(F)(F)C(F)(F)C(F)(F)F`: the result was inactive. As for `O=C(O)C(F)(F)C(F)(F)C(F)(F)C(F)(F)C(F)(F)C(F)(F)C(F)(F)C(F)(F)C(F)(F)C(F)F`, the concentration at half-maximal activity (AC50) is 17.3 µM (active) and 1.67 µM (active). The same measure, in the same setting: with `OCCCC(F)(F)C(F)(F)C(F)(F)C(F)(F)C(F)(F)C(F)(F)C(F)(F)F` the figure was 30 µM (active) and 21.3 µM (active). As for `C=CC(F)(F)C(F)(F)C(F)(F)C(F)(F)C(F)(F)C(F)(F)C(F)(F)C(F)(F)C=C`, the outcome was inactive. Same read-out and setting: for `OCC(F)(F)C(F)(F)C(F)(F)C(F)F` the value was “inactive”. Same read-out and setting: for `O=C(O)C(F)(OC(F)(F)C(F)(OC(F)(F)C(F)(F)C(F)(F)F)C(F)(F)F)C(F)(F)F` (stereo not given) the value was “inactive”. Same read-out and setting: for `CCO[Si](CCC(F)(F)C(F)(F)C(F)(F)C(F)(F)C(F)(F)C(F)(F)F)(OCC)OCC` the value was “inactive”; for `O=C(O)C(F)(F)C(F)(F)C(F)(F)C(F)(F)F`, “inactive”.

For `O=C(O)C(F)(F)C(F)(F)C(F)(F)C(F)(F)C(F)(F)C(F)(F)C(F)(F)C(F)(F)Cl`, the outcome was inactive and the AC50 was 30 µM (active).

Turning to `O=C(O)C(F)(F)C(F)(F)C(F)(F)F`, the outcome was inactive. As for `FC(F)(F)C(F)(F)C(F)(F)C(F)(F)C(F)(F)C(F)(F)C(F)(F)I`, the outcome was inactive. On the same count and under the same terms, for `OCC(F)(F)C(F)(F)C(F)(F)C(F)(F)C(F)(F)C(F)F` the value was “inactive”; for `O=C(CC(=O)C(F)(F)C(F)(F)F)C(F)(F)F`, “inactive”.

For the compound `FC(F)(F)C(F)(F)CNCC(F)(F)C(F)(F)F`, the result was inactive. On the same count and under the same terms, for `FC(F)(F)C(F)(F)C(F)(F)C(F)(F)C(F)(F)C(F)(F)CC1CO1` (stereo not given) the value was “inactive”; for `C=CC(=O)OCC(F)(F)C(F)(F)C(F)(F)C(F)(F)COC(=O)C=C`, “inactive”; for `FC(F)(I)C(F)(F)C(F)(F)C(F)(F)I`, “inactive”. Same read-out and setting: for `O=S(=O)(OCCOC(F)(F)F)C(F)(F)F` the value was “inactive”; for `C=C(C)C(=O)OCC(F)(F)C(F)(F)C(F)(F)C(F)(F)C(F)(F)C(F)(F)C(F)(F)F`, “inactive”; for `O=C(O)C(F)(F)C(F)(F)C(F)(F)C(F)(F)C(F)(F)C(F)(F)C(F)(F)C(F)(F)C(F)(F)C(F)(F)C(F)(F)C(F)(F)F`, “inactive”.

For `OCCCC(F)(F)C(F)(F)C(F)(F)F`, the outcome was inactive. With `FC(F)(F)C(F)(F)C(F)(F)C(F)(F)CCI`, the result was inactive. Take `FC(F)(F)C(F)(F)C(F)(F)C(F)(F)C(F)(F)C(F)(F)C(F)(F)C(F)(F)F`: the outcome was inactive. In the case of `FC1CC(F)(F)C(F)(F)C1(F)F` (stereo not given), the result was inactive.

In the case of `OCC(F)(F)C(F)(F)C(F)(F)F`, the outcome was inactive. Take `FC(F)(F)C(F)(F)C(F)(F)C(F)(F)C(F)(F)C(F)(F)C(F)(F)Br`: the result was inactive.

`Cc1ccc(S(=O)(=O)OCC(F)(F)C(F)(F)C(F)(F)C(F)(F)C(F)(F)C(F)F)cc1`: the result was inactive.

For `NC(=O)C(F)(F)C(F)(F)C(F)(F)C(F)(F)F`, the outcome was inactive. Regarding `C=CC(=O)OCC(F)(F)C(F)(F)C(F)(F)C(F)(F)C(F)(F)C(F)(F)C(F)(F)F`, the result was inactive. The same measure, in the same setting: for `C=C(C)C(=O)OCC(F)(F)C(F)(F)C(F)(F)F` the value was “inactive”. Still for that read-out and setting: for `FC(F)(F)C(F)(F)C(F)(F)C(F)(F)C(F)(F)C(F)(F)C(F)(F)C(F)(F)CCS` the value was “inactive”; for `O=C(O)C(F)(F)C(F)(F)C(F)(F)C(F)(F)C(F)(F)C(F)(F)C(F)(F)C(F)(F)C(F)(F)C(F)(F)C(F)(F)C(F)(F)C(F)(F)F`, “inactive”. The same measure, in the same setting: for `O=C(O)C(F)(F)C(F)(F)C(F)F` the value was “inactive”; for `O=S(=O)(OCC(F)F)C(F)(F)F`, “inactive”; for `O=C(O)C(F)(F)C(F)(F)F`, “inactive”.

Turning to `CCCCCCCCC(F)(F)C(F)(F)C(F)(F)C(F)(F)C(F)(F)C(F)(F)F`, the outcome was inactive. On to `O=C(Cl)C(F)(F)C(F)(F)C(F)(F)C(F)(F)C(F)(F)C(F)(F)C(F)(F)C(F)(F)F`, for which the result was inactive.
